A short description of test [1]: qHTS profiling of the MIPE4 collection as inhibitors of Plasmodium falciparum (3D7) proliferation (AID 743344).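 Note: scaled between DMSO vehicle wells and 0.29 µM artemisinin as full inhibition.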 Particulars: P. falciparum 3D7 in erythrocytes, SYBR Green DNA fluorescence, 72 h; at 28.5 µM unless noted. The method, boiled down: (§1)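 Parasite DNA was quantified by SYBR Green I fluorescence (ex 485, em 535 nm) after overnight lysis in saponin/Triton buffer at room temperature. Cultures at 0.3% parasitemia and 2.5% hematocrit were first exposed to compound for 72 h at 37 C; signals were normalised to artemisinin (0.29 uM) and vehicle wells.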
In general terms: Quantitative high-throughput screening tests each substance at several concentrations.

A short description of test [2]: qHTS profiling of the MIPE4 collection as inhibitors of Plasmodium falciparum (DD2) proliferation (AID 743345). The note with it: P. falciparum Dd2 in erythrocytes, SYBR Green DNA, 72 h; at 28.5 µM unless noted. The method, boiled down:
as §1

The nature of test [3]: qHTS profiling of the MIPE4 collection as inhibitors of Plasmodium falciparum (DD2) proliferation (Rep 2) (AID 743346). Particulars: P. falciparum Dd2 in erythrocytes, SYBR Green DNA, 72 h; at 28.5 µM unless noted. The method, boiled down:
as §1

Test [4] can be described thus: High-throughput drug toxicity screening in the BPDCN cell line Gen2.2 (AID 1224824).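 Note: cells exposed to compounds for 48 h before reading.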 Particulars: Gen2.2 BPDCN cells; at 45.8 µM (top of the series) unless noted. The method in brief: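 Gen2.2 cells, 500 per well in phenol red-free RPMI with 10% FBS, exposed to compounds 48 h at 37 C, 5% CO2; viability by CellTiter-Glo luminescence. Percent activity scaled to DMSO (100%) and 9.2 uM bortezomib final (0%).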

A short description of test [5]: High-throughput drug toxicity screening in the BPDCN cell line Cal-1 (AID 1224825). Particulars: Cal-1 BPDCN cell viability, qHTS; at 45.8 µM (top of the series) unless noted. The method, boiled down:
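Viability of the BPDCN line Cal-1 is measured as ATP-based luminescence (CellTiter-Glo) following 48 h incubation with compounds. Percent activity uses DMSO-treated wells as 100% and 9.2 uM bortezomib as 0%.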

The nature of test [6]: qHTS assay for measurement of the activity of small molecule inhibitors on Zika virus induced Caspase-3 activity in human astrocytoma cells (AID 1224859; active = well fitted curve in the direction sought with a large enough effect; an effect the other way counts as inactive or inconclusive;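 note: plate controls were ZIKV-infected untreated cells for no effect and uninfected cells for full effect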). The method, boiled down: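 In SNB-19 cells plated at 250 cells/well and grown 16-20 h, compounds were applied 1 h before ZIKV (2 FFU/cell). Six hours later caspase-3/7 luminescence was recorded.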
The nature of test [7]: qHTS Screen of the MIPE 4.0 Collection Against Ewings Sarcoma (RDES) (AID 1259252; active = well fitted curve in the direction sought with a large enough effect; an effect the other way counts as inactive or inconclusive;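 note: 100% = DMSO-treated cells and 0% = medium-only wells without cells; nearly all actives have a fitted effect of over 35% in size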). The method, boiled down: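 Here, cells in 5% FBS RPMI were exposed for two days (48 h) to compound dilutions added four hours after plating. ATP-based CellTiter-Glo luminescence measured viability, normalized to vehicle and no-cell blanks.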
The nature of test [8]: qHTS assay for measurement of the activity of small molecule inhibitors on Zika virus induced Caspase-3 activity in human iPSC derived neural progenitor cells (hNPCs) (AID 1224857; active = well fitted curve in the direction sought with a large enough effect; an effect the other way counts as inactive or inconclusive; note: nearly all actives have a fitted effect of over 65% in size; note: potency is the fitted concentration of half-maximal effect). The method, boiled down: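 Caspase-3/7 induction by a 6-hour ZIKV infection was quantified with a luminescent Caspase-Glo 3/7 reagent incubated 30 minutes at room temperature. Compounds were preincubated with hNPCs for 1 hour; inhibition was calculated against uninfected and infected control wells.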

Test [9] is described as follows: qHTS profiling of the MIPE4 collection as inhibitors of Plasmodium falciparum (HB3) proliferation (AID 743347).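 Note: plate controls were DMSO vehicle wells for no effect and artemisinin wells for full effect.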 Particulars: P. falciparum HB3 in erythrocytes, SYBR Green DNA, 72 h; at 28.5 µM unless noted. The method, boiled down:
as §1

Test [10] can be described thus: qHTS profiling for inhibitors of Plasmodium falciparum (DD2) proliferation (AID 743323). The note with it: lower = more inhibition; at 28.7 µM (top of the series). The method, boiled down: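 SYBR Green fluorescence (ex 485, em 535 nm) of lysed cultures gives parasite DNA content; wells normalized to artemisinin (0.29 uM) and DMSO controls. Infected red cells: 0.3% parasitemia, 2.5% hematocrit, 72 h, 37 C.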

Test [11] is described as follows: qHTS profiling for inhibitors of Plasmodium falciparum (HB3) proliferation (AID 743324; active = well fitted curve in the direction sought with a large enough effect; an effect the other way counts as inactive or inconclusive;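 note: 100% = DMSO vehicle wells and 0% = artemisinin-treated control wells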). The note with it: Plasmodium falciparum HB3 blood-stage proliferation; at 28.7 µM (top of the series). The method in brief: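 SYBR Green fluorescence (485 ex/535 em) of lysed cultures, incubated overnight at room temperature in the dark, quantifies parasite DNA. Infected erythrocytes at 0.3% parasitemia and 2.5% hematocrit were exposed 72 h; values normalized to DMSO and 0.29 uM artemisinin controls.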

Each structure is given as a SMILES string. Inconclusive results are not listed. The source made the active and inactive calls. Unless noted, the rule behind the calls is not given here.

The results in this text go back to PubChem BioAssay (NCATS).

As to `CN(C)c1cc(NC(=O)CNC(C)(C)C)c(O)c2c1C[C@@H]1C[C@H]3[C@H](N(C)C)C(=O)C(C(N)=O)=C(O)[C@@]3(O)C(=O)C1=C2O`, the parasite growth, % of DMSO control in [1] amounted to 83%. Moreover, in [2], the parasite growth remaining, % of DMSO control (lower = more inhibition) worked out at 90.5%. Besides, in [3], the parasite growth, % of control (lower = inhibition) stood at 106%. The cell viability, % of control (lower = more cytotoxic) in test [4] came out at 142%. Besides, the viability (% of control) in test [5] was 97.2%. Besides, the Potency entry in test [6] and in test [7] was “inactive” each time.

Consider `NC(=O)c1ccc2nc(-c3ccc(Oc4ccc(Cl)cc4)cc3)[nH]c2c1`, for which the parasite growth, % of DMSO control in [1] stood at 48.1%. Moreover, the parasite growth remaining, % of DMSO control (lower = more inhibition) in [2] is 76.9%. Besides, the parasite growth, % of control (lower = inhibition) in test [3] worked out at 61.3%. Moreover, the cell viability, % of control (lower = more cytotoxic) in [4] amounted to 59.5%. Further, the viability (% of control) in test [5] is 38%. Also, the Potency entry in [8] is “inactive”.

In the case of `C[C@]12CC[C@@H]3c4ccc(O)cc4CC[C@H]3[C@H]1C[C@@H](O)[C@H]2O`, the parasite growth, % of DMSO control in [1] is 87%. The parasite growth remaining, % of DMSO control (lower = more inhibition) in test [2] was 91.2%. Also, the parasite growth, % of control (lower = inhibition) in [3] was found to be 76.7%. The same compound gave a growth, % of control in test [9] of 63.5%. In test [4], the cell viability, % of control (lower = more cytotoxic) came out at 77.1%. In [5], this compound showed a viability (% of control) of 67.8%. Moreover, in [8], the Potency entry was “inactive”.

As for `N#C[C@H]1C[C@H]2C[C@@H]2N1C(=O)[C@@H](N)C12CC3CC(CC(O)(C3)C1)C2`, the parasite growth, % of DMSO control in test [1] was 97.9%. Also, the parasite growth remaining, % of DMSO control (lower = more inhibition) in test [2] was 103%. Also, in [3], the parasite growth, % of control (lower = inhibition) came to 97%. In [9], this compound returned a growth, % of control of 69.2%. Besides, the cell viability, % of control (lower = more cytotoxic) in test [4] was 112%. The viability (% of control) in [5] turned out to be 100%. Besides, in test [8], the Potency entry was “inactive”.

The compound `CCc1ccc(OCc2ccccc2C(=O)Nc2ccc3nc(C)cc(N)c3c2)cc1` had an activity, percent of control in test [10] of 0.0556%. Besides, the remaining proliferation (% of control), lower = more inhibition in test [11] stood at 0.0187%. In test [1], this compound came in with a parasite growth, % of DMSO control of 5.35%. Further, in [2], the parasite growth remaining, % of DMSO control (lower = more inhibition) was determined as 6.22%. The parasite growth, % of control (lower = inhibition) in test [3] is 24.8%. In test [9], this compound showed a growth, % of control of 10%. The cell viability, % of control (lower = more cytotoxic) in test [4] was 7.97%. Moreover, the viability (% of control) in [5] turned out to be 4.73%. In addition, the Potency entry in test [8] was “inactive”.

Turning to `CC(=NNC(=S)N1CCC1)c1ccccn1`, the parasite growth, % of DMSO control in [1] came to 5.99%. The parasite growth remaining, % of DMSO control (lower = more inhibition) in test [2] was 5.88%. Moreover, the parasite growth, % of control (lower = inhibition) in [3] worked out at 10.5%. Besides, the growth, % of control in test [9] was determined as 6.19%. Moreover, in test [4], the cell viability, % of control (lower = more cytotoxic) was found to be 91.1%. In addition, in test [5], the viability (% of control) was 9.75%. Further, the Potency in test [8] is 16.6 µM (active).
